Screening results as filed in PubChem BioAssay.
Shown are actives, neighbours in structure and some others; about 9.4% of the full set was active somewhere.
IMPase Li inh = qHTS Assay for Identifying the Cell-Membrane Permeable IMPase Inhibitors: Potentiation with Lithium; CHO-M1 cells, IP1 TR-FRET (IP-One), carbachol + lithium; Potency, µM (series often up to 59.4 µM), hits mostly inhibitors; actives 0.35% (n = 210,000);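 also: IP1 builds up when IMPase is blocked and the TR-FRET signal falls; nearly all actives have a fitted effect of over 50% in size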
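Steps: plate 2000 CHO-M1 cells per well and culture 16–30 h; add compound and lithium; incubate 30 min, 37C; add d2-IP1 tracer and Eu cryptate anti-IP1 antibody in lysis buffer; read after 10 min at room temperature.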
ALDH1A1 inh = qHTS Assay for Inhibitors of Aldehyde Dehydrogenase 1 (ALDH1A1). AID 1030, 2008. Potency, µM (top dose mostly 75.3 µM), most hits filed as inhibitors. Purified ALDH1A1, NADH fluorescence, propionaldehyde substrate. actives 7.3% (n = 220,000). Aldehyde dehydrogenase 1A1 (Homo sapiens), P00352; active = well fitted inhibition curve with a large enough effect, not every such curve was filed as active; inconclusive = small, poorly fitted or top-dose-only effect, or another doubt; inactive = no such curve, though single readings can be large or run the other way
Target sequence (P00352 whole entry, looked up): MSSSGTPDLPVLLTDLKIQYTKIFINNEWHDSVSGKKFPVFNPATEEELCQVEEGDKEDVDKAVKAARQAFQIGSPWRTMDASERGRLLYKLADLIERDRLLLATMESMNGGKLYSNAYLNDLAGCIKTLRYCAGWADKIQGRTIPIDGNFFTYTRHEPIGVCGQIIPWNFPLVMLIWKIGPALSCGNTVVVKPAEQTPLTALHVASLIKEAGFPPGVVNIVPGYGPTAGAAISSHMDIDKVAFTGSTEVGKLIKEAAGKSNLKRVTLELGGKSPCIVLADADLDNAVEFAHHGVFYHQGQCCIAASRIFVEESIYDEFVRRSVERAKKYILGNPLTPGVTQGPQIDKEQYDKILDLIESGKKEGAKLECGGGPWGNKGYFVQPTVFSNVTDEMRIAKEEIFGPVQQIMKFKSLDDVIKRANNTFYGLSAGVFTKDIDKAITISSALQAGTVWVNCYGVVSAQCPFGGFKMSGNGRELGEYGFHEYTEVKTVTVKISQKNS
IMPase inh = qHTS Assay for Identifying the Cell-Membrane Permeable IMPase Inhibitors | Inositol monophosphatase 1 (Rattus norvegicus), P97697 | inhibition (IP1 accumulation), % at 46.1 µM | CHO-M1 cells, IP1 accumulation, HTRF TR-FRET ratio | 120,000 tested, under 10 active | AID 901, 2007; active = well fitted curve in the direction sought with a large enough effect in the signal ratio, not every such curve was filed as active; inconclusive = small, poorly fitted or top-dose-only effect, or a change in a side signal; inactive = no such curve, though single readings can be large or run the other way; the % refers to the signal ratio;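 also: cells stimulated with carbachol in lithium chloride buffer; higher means more IMPase inhibition seen as more IP1 and lower FRET ratio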
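CHO-M1, 2000 cells/well, cultured 16–30 h; cpd up to 46 uM; carbachol (50 uM solution, stimulation buffer w/ 50 mM LiCl, pH 7.4), 30 min 37C; IP-One TR-FRET, 10 min RT; Ex 320/Em 665, 620; Hill-fit AC50.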
HttQ103 aggreg = qHTS Multiplex Assay to Identify Dual Action Probes in a Cell Model of Huntington: Aggregate Formation (GFP); PC12 HttQ103-GFP aggregates, Acumen cytometry, 40 h; Potency, µM (highest dose often 46.1 µM), usual class: inhibitors; actives 1.1% (n = 220,000); AID 1688, 2009; also: nearly all actives have a fitted effect of over 60% in size
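Ecdysone-promoter PC12 model expressing HTT exon 1 Q103 fused to GFP, induced by tebufenozide at 100 nM final. Compounds titrated; aggregates sized 1–25 µm scored on a 488 nm laser cytometer.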
HPGD inh = qHTS Assay for Inhibitors of HPGD (15-Hydroxyprostaglandin Dehydrogenase). actives 4.3% (n = 150,000). purified HPGD, NADH fluorescence kinetic, PGE2 substrate. Potency, µM, most hits filed as inhibitors. AID 894, 2007; active = well fitted inhibition curve with a large enough effect, not every such curve was filed as active; inconclusive = small, poorly fitted or top-dose-only effect, or another doubt; inactive = no such curve, though single readings can be large or run the other way
Target sequence (P15428 whole entry, looked up): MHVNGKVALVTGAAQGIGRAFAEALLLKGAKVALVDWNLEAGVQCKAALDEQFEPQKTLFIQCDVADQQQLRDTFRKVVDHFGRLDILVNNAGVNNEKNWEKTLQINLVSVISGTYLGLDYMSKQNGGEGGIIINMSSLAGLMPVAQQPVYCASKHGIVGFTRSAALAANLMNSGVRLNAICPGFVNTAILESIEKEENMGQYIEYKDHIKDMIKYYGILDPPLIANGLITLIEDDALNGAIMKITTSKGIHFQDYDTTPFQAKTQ
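NADH formation kinetics: reaction with 30 uM PGE2 and 1 mM NAD+ (final), 20 nM enzyme, Tris-HCl pH 8 with Tween 20, after 15 min compound preincubation at room temperature. Fluorescence change, last versus first of five reads.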
HTT cytoprotect = qHTS Multiplex Assay to Identify Dual Action Probes in a Cell Model of Huntington: Cytoprotection (ATP); PC12 HTT-Q103 induced, cytoprotection, ATP luminescence, 40 h; Potency, µM (doses to about 56.4 µM), usual class: activators; actives 0.14% (n = 230,000); also: nearly all actives have a fitted effect of over 45% in size
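Compounds added alongside 100 nM tebufenozide, which induces toxic Q103 huntingtin exon 1-GFP in stable PC12 cells; surviving cells quantified by luminescent ATP measurement. Medium: phenol red-free DMEM, 5% equine and 5% calf serum.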
Numbers stand for hits; – = inactive; ? = inconclusive; · = not tested or not shown; [ ] = remark or other dose. Unless noted, calls follow the shape of the dose curve; as a rule, active = well fitted curve in the direction sought with a large enough effect; inconclusive = small, poorly fitted or top-dose-only effect, or another doubt; inactive = no such curve, though single readings can be large; an effect the other way counts as inactive or inconclusive.

SMILES	IMPase Li inh	ALDH1A1 inh	IMPase inh	HttQ103 aggreg	HPGD inh	HTT cytoprotect
COc1ccc(NS(=O)(=O)c2cc(C)ccc2C)cc1	–	0.56µM	–	–	14µM	–
CC(=O)OCc1cc(-c2nn(C)c(=O)c3ccccc23)ccc1C	–	–	·	–[9.22 µM]	·	–[10 µM]
COc1ccc(Cl)cc1NC(=O)Cn1nc(C(F)(F)F)c2c1CCCC2	·	·	–	·	·	·
COc1ccc(C(=O)NCCCN2CCCC2=O)cc1	–	–	–	–	–	–
CCC(Oc1ccccc1)C(=O)Nc1ccsc1C(=O)OC (configuration not stated)	–	14µM	·	–	?	–[10 µM]
N#Cc1cc(C(=O)c2cc(F)ccc2O)cn(-c2nccs2)c1=O	–	?	·	–	11µM	–[10 µM]
O=C(c1ccc(S(=O)(=O)N2CCCCC2)cc1)N1CCc2ccccc2C1	–	?	·	–[9.22 µM]	·	–[10 µM]
O=c1c2ccccc2nc2n1CC/C2=C/N1CCN(c2cccc(C(F)(F)F)c2)CC1	·	3.98µM	–	–	·	–[0.074 µM]
C=CCN(Cc1nc(-c2cc(OC)ccc2OC)oc1C)C1CCS(=O)(=O)C1 (configuration not stated)	–	–	·	–[9.22 µM]	·	–[10 µM]
O=C(c1cc2c(s1)-c1ccccc1OC2)N1CCN(c2ccccc2)CC1	7.9µM	?	?	–	?	–
C=CCC(C)(Nc1ccccc1)C(=O)OCC (configuration not stated)	–	–	·	·	–	–
O=C(c1nn2c(C(F)(F)F)cc(-c3ccco3)nc2c1Br)N1CCCc2ccccc21	–	7.9µM	–	?	–	–[10 µM]
CN(C)S(=O)(=O)c1ccc(NS(=O)(=O)/C=C/c2ccccc2)cc1	–	?	–	–	–	–
O=C(c1ccncc1)N1CCC2(CC1)CN(c1ncccn1)C2	–	?	·	·	?	–
c1ccc(CCNc2nc(-c3ccccn3)cs2)cc1	–	32µM	·	–[9.22 µM]	·	–[10 µM]
Nc1ncnc(N2CCc3ccccc32)c1[N+](=O)[O-]	–	–	·	2.51µM	·	–
CC(C)(C)N1C(=O)[C@H]2[C@H]3[C@H](O)[C@H](O)C/C(=N/OCc4ccccc4)[C@H]3CC[C@@H]2C1=O	·	–[13.5 µM]	·	·	·	–[10 µM]
CC(C)(C)c1cnnn1-c1ccc(C(=O)CCl)cc1	–	0.71µM	–	–	14µM	–[10 µM]
COc1ccc(OC)c(C2Nc3c(C)cc(C)cc3-c3cc(C)nn32)c1 (configuration not stated)	·	·	–	·	·	·
Cc1ccc(OCC(=O)c2ccc3c(c2)CCCC3)cc1C	–	–	–	?	31.6µM	–
CCOc1ccccc1N1C(=O)CC(Sc2n[nH]c(-c3ccccc3)n2)C1=O (configuration not stated)	–	11µM	·	–	·	?
CCC(C(=O)Nc1cc(Cl)c(OC)cc1OC)c1ccccc1 (configuration not stated)	–	20µM	·	–	·	–
Cc1cccc(NC(=O)c2sc3nc(-c4ccc(F)cc4)cn3c2C)n1	14µM	?	–	–	?	?
O=C(c1cc2c(s1)-c1ccccc1OC2)N1CCCC1	–	?	–	?	?	–
CO[C@@H](CCO)C[C@H]1O[C@H](C(=O)OC(C)C)CC[C@@H]1C	–	–	·	·	–	–
SMILES	IMPase Li inh	ALDH1A1 inh	IMPase inh	HttQ103 aggreg	HPGD inh	HTT cytoprotect
Cc1ccc(C(=O)c2no[n+]([O-])c2C(=O)c2ccc(C)cc2)cc1	–	0.5µM	·	?	20µM	·
Cc1cc(C=C2C(=O)c3ccccc3C2=O)c(C)n1C	–	?	–	–	–	–[10 µM]
O=C(CC(=O)c1ccccc1O)c1cccc(F)c1	–	–	–	?	20µM	–
O=C(N/N=C/c1ccccn1)c1[nH]c2ccc([N+](=O)[O-])cc2c1-c1ccccc1	–	4.5µM	·	–[9.22 µM]	·	–
COc1ccc(CNC(=O)C2CCC(CNc3c(N4CCCCC4)c(=O)c3=O)CC2)cc1 (configuration not stated)	·	·	·	–[9.22 µM]	·	–[10 µM]
S=c1[nH]nc(-c2ccccc2)o1	11µM	?	?	–	?	–
CCCCOc1cccc(C2c3c(oc4ccccc4c3=O)C(=O)N2c2ccccn2)c1 (configuration not stated)	·	·	–	·	·	·
NC(=O)c1c(NC(=O)CN2C(=O)CCC2=O)sc2c1CCCCC2	–	14µM	?	–	?	–
CCC(=O)c1ccc(N2CCCC2)c(F)c1	–	–	·	–	–	–[10 µM]
Cc1ccc(-c2nc3cc(NC(=O)c4cc(Br)ccc4Cl)ccc3o2)cc1	·	·	–	·	·	·
Cn1c(CCNC(=O)c2cccs2)nnc1SCC(=O)N1CCN(c2ccccc2)CC1	–	28.2µM	–	–	–	–
Cc1noc(C)c1S(=O)(=O)N1CCc2nc(-c3ccccc3)c3c(c2C1)CO[C@@H](C)C3	–	–[13.5 µM]	·	·	–	–[10 µM]
O=C(/C=C/c1ccco1)Nc1ccc2c(c1)OCO2	–	?	·	–	·	–[10 µM]
Cc1cc2ccccc2n1CCNC(=O)c1ccc(Br)o1	–	5.6µM	·	–[9.22 µM]	·	–[10 µM]
Cc1ccc(NC(=O)C2=C(O)c3sccc3N(C)S2(=O)=O)cc1	–	–	–	–	–	–[10 µM]
COc1ccc(NC(=O)CSc2ccc3nnc(-c4cccnc4)n3n2)c(OC)c1	?	40µM	·	–	·	–
CC(=O)c1cccc(N2Cc3ccccc3C2=NC(=O)CCl)c1	–	3.5µM	·	–	·	–
CC(C)[C@@H](CC(=O)N[C@@H]1CCCC[C@H]1C(=O)N[C@H](CC(=O)N[C@@H](CCC(=O)O)CC(=O)O)Cc1ccccc1)NC(=O)C[C@H](CO)NC(=O)[C@@H]1CNCC[C@H]1N	–	–	·	·	–	–[1.9 µM]
N=C(N)SCCCN	–	–[13.5 µM]	·	·	–	–[10 µM]
CCc1nnc2c3ccccc3nc(Nc3cc(C)cc(C)c3)n12	·	·	–	·	·	·
COc1ccccc1-c1n[nH]c(=S)n1-c1ccccc1	2µM	?	?	–	32µM	–
N#CCSc1nc2cc(C(=O)N3CCCC3)ccc2c(=O)n1Cc1ccccc1	?	2.82µM	–	–	–	–
Cc1ccc(S(=O)(=O)Nc2cccc(N(C)S(C)(=O)=O)c2)cc1[N+](=O)[O-]	–	16µM	·	–[9.22 µM]	·	–[10 µM]
